Results from PubChem BioAssay (NCI).
This is part of a sample that, as a whole, favours compounds with a hit. Of some 83,000 tested, about 20% had one in any assay.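 Values shown are percent growth following 48 h exposure of cells in 96-well plates to a single concentration of compound; below 10 was considered active.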 Values without a mark were called inactive. Activity calls are given as the source filed them.

Tests used:
Assay in all cases: NCI-60 one-dose screen, 48 h (100 = growth as untreated, 0 = no growth, -100 = all killed)
Settings in all cases: 10 µM unless noted
NCI-H23 lung = system: NCI-H23 lung
NCI-H226 lung = system: NCI-H226 lung
NCI-H322M lung = system: NCI-H322M lung
HOP-62 NSCLC = system: HOP-62 NSCLC
NCI-H460 lung = system: NCI-H460 lung
HOP-92 NSCLC = system: HOP-92 NSCLC
NCI-H522 lung = system: NCI-H522 lung
A549/ATCC NSCLC = system: A549/ATCC NSCLC
786-0 renal = system: 786-0 renal
COLO 205 colon = system: COLO 205 colon
DU-145 prostate = system: DU-145 prostate
K-562 leukemia = system: K-562 leukemia
MALME-3M melanoma = system: MALME-3M melanoma
MDA-MB-231 breast = system: MDA-MB-231 breast
RXF 393 renal = system: RXF 393 renal
SF-268 CNS = system: SF-268 CNS
SF-295 CNS = system: SF-295 CNS
SF-539 CNS = system: SF-539 CNS
UACC-257 melanoma = system: UACC-257 melanoma
M14 melanoma = system: M14 melanoma

Compound	growth (NCI-H23 lung)	growth (NCI-H226 lung)	growth (NCI-H322M lung)	growth (HOP-62 NSCLC)	growth (NCI-H460 lung)	growth (HOP-92 NSCLC)	growth (NCI-H522 lung)	growth (A549/ATCC NSCLC)	growth (786-0 renal)	growth (COLO 205 colon)	growth (DU-145 prostate)	growth (K-562 leukemia)	growth (MALME-3M melanoma)	growth (MDA-MB-231 breast)	growth (RXF 393 renal)	growth (SF-268 CNS)	growth (SF-295 CNS)	growth (SF-539 CNS)	growth (UACC-257 melanoma)	growth (M14 melanoma)
COc1cc2c(c(OC)c1OC)C(=O)CC(c1cccc(NC(=O)c3cc(N)ccc3Cl)c1)O2 (centres undefined)	71.9%	54.3%	89%	77.3%	67.2%	69.5%	8.06% (active)	71.5%	84.7%	86.2%	47.3%	15.6%	54%	42.7%	46%	60.4%	78.9%	56.6%	64.9%	56%
O=C(/C=C/c1ccc(O)c(O)c1)NC1CCOC1O (centres undefined)	104%	120%	105%	101%	116%	91.5%	75.6%	99.4%	97.2%	105%	108%	88.3%	103%	99.1%	125%	99.6%	101%	95.7%	102%	108%
CN(C)CCn1c2ccccc2c2nc3cc4ccccc4cc3nc21	16.6%	26.8%	29.6%	38.3%	-52.1% (active)	43.4%	27.5%	-68% (active)	-44.3% (active)	17.1%	-30% (active)	2.68% (active)	-87.3% (active)	9% (active)	-42.9% (active)	46.2%	-67.6% (active)	-72.2% (active)	18.1%	-63.3% (active)
COc1cc2c(c(OC)c1OC)C(=O)CC(c1cccc(NC(=O)c3cccc(NC(=O)[C@H](C)NC(=O)OC(C)(C)C)c3)c1)O2 (some centres undefined)	70.4%	53.1%	105%	73.6%	76.1%	74.4%	21%	59.9%	86.4%	81.8%	61.7%	40.7%	70.3%	69%	90%	53.6%	65.9%	85.2%	77%	76%
COc1ccc(CCC2c3c(cc4c(c3OC)OCO4)CCN2C)cc1 (centres undefined)	-48.6% (active)	-59.3% (active)	0.952% (active)	-30.2% (active)	-89.7% (active)	-30% (active)	-81% (active)	9.85% (active)	-67.1% (active)	-73.1% (active)	5.2% (active)	3.01% (active)	-98.4% (active)	-80.8% (active)	-35% (active)	10.2%	-65.2% (active)	-99.9% (active)	-65.7% (active)	
CN(C)c1ccnc(NCCCSC(c2ccccc2)(c2ccccc2)c2ccccc2)c1	62.7%	53%	61.5%	74.3%	-19.2% (active)	-2.94% (active)	41.1%	48.4%	8.23% (active)	-74.6% (active)	46.2%	-36.6% (active)	-94.6% (active)	31%	6.09% (active)	78.8%	17%	41.6%	-26.9% (active)	-70.8% (active)
CCN1C(=O)N(CC)C2NNC(Sc3c(C(=O)O)c4ccccc4n(C4CCCC4)c3=O)=NC21 (centres undefined)	36.8%	42%	67.3%	44.1%	4.22% (active)	73.4%	-23.1% (active)	28.2%	22.9%	-31.1% (active)	2.94% (active)	13.9%	72.4%	12.3%	50.2%	39.2%	8% (active)	-24.7% (active)	58.7%	-7.72% (active)
CC1(C)CC[C@]2(C(=O)Nc3ccccc3)CC[C@]3(C)C(=CCC4[C@@]5(C)C[C@@H](O)[C@H](O)[C@@](C)(CO)C5CC[C@]43C)C2C1 (some centres undefined)	75.9%	54.3%	89.7%	75.3%	51.4%	39.1%	41.6%	39.2%	71.1%	31.6%	76.8%	33.3%	73.9%	53.5%	17.6%	61.2%	50.4%	63%	65.6%	56.1%
